BAZ2B inh – qHTS Assay for Inhibitors of BAZ2B; AlphaScreen BAZ2B-H3K14Ac peptide displacement; 360,000 compounds, 4.4% hits; Potency, µM (series often up to 114 µM), for inactives: at the top dose activity change, negative = inhibition, hits mostly inhibitors; Bromodomain adjacent to zinc finger domain protein 2B (Homo sapiens), Q9UIF8; further: on the % scale 0 is the no-effect control and ±100 the full control effect; nearly all actives have a fitted effect of over 60% in size
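AlphaScreen displacement of biotin-H3(5-23)K14Ac peptide (50 nM final) from BAZ2B (50 nM final) in PBS pH 7.4, 0.01% Tween-20; complex preformed 30 min RT, then compounds (top 110 uM) 30 min RT, beads 20 min dark.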
HP1b chromo inh – HTS for Inhibitors of HP1-beta Chromodomain Interactions with Methylated Histone Tails; Chromobox protein homolog 1 (Homo sapiens), P83916; AlphaScreen HP1-beta / biotin-H3K9me3 peptide binding; Potency, µM (series often up to 114 µM), inactives show at the highest dose activity change, negative = inhibition, usual class: inhibitors; 390,000 compounds, 0.56% hits; further: nearly all actives have a fitted effect of over 70% in size
Target sequence (P83916 whole entry, looked up): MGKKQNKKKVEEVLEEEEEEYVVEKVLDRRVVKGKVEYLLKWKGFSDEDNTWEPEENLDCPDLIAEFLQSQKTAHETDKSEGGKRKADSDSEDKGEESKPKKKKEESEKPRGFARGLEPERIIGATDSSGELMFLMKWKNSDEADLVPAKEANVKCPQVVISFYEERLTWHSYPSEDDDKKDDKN
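AlphaScreen: HP1-beta (50 nM) preformed 30 min with biotin-H3(1-18)K9me3 peptide (50 nM) in PBS pH 7.4, 0.01% Tween-20. Compound added for 30 min at RT, then streptavidin donor/nickel chelate acceptor beads (10 ug/mL) for 30 min.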
TDP1 block – qHTS Assay for Inhibitors of Tyrosyl-DNA Phosphodiesterase (TDP1) | Tyrosyl-DNA phosphodiesterase 1 (Homo sapiens), Q9NUW8 | recombinant TDP1, AlphaScreen DNA substrate cleavage | Potency, µM (doses to about 130 µM), for the others: at the top dose activity change, negative = inhibition, hits mostly inhibitors | 350,000 compounds, 0.28% hits | AID 485290, 2010; further: on the % scale 0 is the no-effect control and ±100 the full control effect; nearly all actives have a fitted effect of over 40% in size
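Here, a 5' biotin and 3' phosphotyrosine-FITC DNA oligonucleotide reports Tdp1 activity: intact substrate bridges AlphaScreen beads, while cleavage leaves a 3' phosphate and drops signal. All incubations at room temperature.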
Sfp PPTase inh – qHTS Assay for Inhibitors of Bacillus subtilis Sfp phosphopantetheinyl transferase (PPTase). 4'-phosphopantetheinyl transferase ffp (Bacillus subtilis), Q9F4F7. Biochemical Sfp PPTase activity, qHTS. Potency, µM, for the others: largest response in the series, negative = inhibition, hits mostly inhibitors. 310,000 compounds, 3.5% hits;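 further: the enzyme is Sfp with the accession as filed and its product quenches rhodamine fluorescence; 0% = enzyme reaction without inhibitor and -100% = no enzyme wells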
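Sfp 15 nM + cpd, 15 min RT; start w/ rhodamine-CoA 5 uM, BHQ-2-YbbR 12.5 uM (final); 50 mM Hepes pH 7.6, 10 mM MgCl2, 0.01% NP-40, 0.01% BSA; read 525/598 nm at 0 and 30 min.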
JMJD2A Tudor inh – qHTS Assay for Inhibitors of JMJD2A-Tudor Domain. Lysine-specific demethylase 4A (Homo sapiens), O75164. AlphaScreen JMJD2A-Tudor / H3K4me3 peptide binding. Potency, µM (top dose mostly 114 µM), inactives show at the top dose activity change, negative = inhibition, hits mostly inhibitors. 390,000 compounds, 4.4% hits. AID 504339, 2011; further: on the % scale 0 is the no-effect control and ±100 the full control effect; nearly all actives have a fitted effect of over 50% in size
G9a block – qHTS Assay for Inhibitors of Histone Lysine Methyltransferase G9a; Potency, µM (top dose mostly 102 µM), for inactives: at the top dose activity, negative = inhibition, most hits filed as inhibitors; Histone-lysine N-methyltransferase EHMT2 (Homo sapiens), Q96KQ7; 350,000 compounds, 8.8% hits; G9a H3K9 monomethylation, AlphaScreen, 2 h; further: on the % scale 0 is the no-effect control and ±100 the full control effect; nearly all actives have a fitted effect of over 75% in size
Target sequence (Q96KQ7 913-1193 limits assumed): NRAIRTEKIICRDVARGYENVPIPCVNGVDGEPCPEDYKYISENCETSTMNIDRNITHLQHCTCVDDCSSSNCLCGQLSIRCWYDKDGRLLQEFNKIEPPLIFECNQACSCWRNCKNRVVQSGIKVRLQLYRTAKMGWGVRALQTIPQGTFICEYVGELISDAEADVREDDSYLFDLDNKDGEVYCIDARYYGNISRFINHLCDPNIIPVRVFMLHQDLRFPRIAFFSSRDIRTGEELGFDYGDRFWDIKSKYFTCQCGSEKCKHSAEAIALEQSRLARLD
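Using a bead-based AlphaScreen, monomethylated H3K9 product from 2 h room-temperature reactions (G9a 20 nM, peptide 500 nM, SAM 20 uM) was detected with 0.5 ug/mL rabbit anti-H3K9me1 antibody.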
* marks the source's active call; other numbers are inactive results; ? = inconclusive; . = no result given; [ ] = another dose, or the depositor's remark. The list is not random: actives were taken first. Their share in the collection is about 12%. The call rests on the fitted dose curve; in most records, active means well fitted curve in the direction sought with a large enough effect; inconclusive means small, poorly fitted or top-dose-only effect, or another doubt; inactive means no such curve, though single readings can be large; an effect the other way counts as inactive or inconclusive. Potency means the concentration at half of the fitted maximal effect.

SMILES | BAZ2B inh | HP1b chromo inh | TDP1 block | Sfp PPTase inh | JMJD2A Tudor inh | G9a block
CCc1nnc2c(NCc3ccc(F)cc3)nc3ccccc3n12 | 1% | 40% | 2% | . | -17% | -35%[59 µM]
Nc1ncnc(Sc2ncccn2)c1[N+](=O)[O-] | 79µM* | 31% | -5% | 35µM* | -20% | ?
CC1([N+](=O)[O-])COC(C=Cc2ccccc2)OC1 (centres undefined) | . | 7% | . | . | -3% | .
CCCCCCc1c(O)c2ccccc2[nH]c1=O | -3% | 9% | 3% | 8% | -21% | -3%[59 µM]
CCS(=O)(=O)N1CCCC(C(=O)Oc2ccc(Br)cc2)C1 (centres undefined) | 9% | 60% | 0% | 4% | -7% | .
COc1ccccc1C(=O)NS(=O)(=O)c1ccc(C)cc1 | . | 44% | 1% | . | -13% | .
CCOC(=O)N1CCC(Nc2cccc(SC)c2)CC1 | ? | -12% | 5% | 56µM* | ? | ?
CCCN1CCC(=O)N(CCSc2ccc(NC(C)=O)cc2)CC1 | 11% | 42% | 10% | 6% | -3% | 17%[59 µM]
COc1ccc(C(C(=O)NC2CCCC2)N(CC2CCCO2)C(=O)Cc2cccs2)cc1OC (centres undefined) | -16% | 27% | 1% | 8% | -10% | 5%
NC(=O)c1ccc(NC(=O)CN2CCN(c3ccc(Cl)cc3)CC2)cc1 | -6% | 31% | 1% | 26% | -3% | -1%
COCC1CCCCN1C(=O)c1ccc(OC2CCN(Cc3ccccn3)CC2)cc1 (centres undefined) | -38% | 18% | 5%[56.1 µM] | 4% | 25µM* | 3%
CCN(CC)c1ncnc2sc(C(=O)N3CCN(c4ccc(OC)cc4)CC3)c(C)c12 | -2% | -8% | 3% | -10% | ? | 14µM*
COc1ccc(OC)c(NC(=O)c2c(NCc3sccc3C)sc3c2CCCCC3)c1 | ? | 0% | 10% | . | ? | ?
CC(C)C(NC(=O)c1cccs1)C(=O)NC1CCCCC1 (centres undefined) | 6% | 37% | 0% | 11% | 0% | .
CC(C)(C)C(=O)C(Cl)C(=O)Nc1ccccc1 (centres undefined) | -3% | 53% | . | 45µM* | -1% | ?
CNc1oc(C)nc1S(=O)(=O)c1ccc(C)cc1 | -1% | ? | 6% | 45µM* | ? | 2%[0.0925 µM]
COc1ccc2cc(C(=O)C3CCCN(C(=O)c4cccnc4)C3)ccc2c1 (centres undefined) | -21% | 31% | 6% | 1% | -11% | ?
Cc1ccc(NC(=O)CN2CCc3ccccc3C2)cc1S(=O)(=O)N1CCOCC1 | -33% | 11% | 0% | 5% | -14% | -6%[59 µM]
Fc1ccc(C2=NN(c3ccccc3)C(c3ccco3)C2)cc1 (centres undefined) | 179% | 336% | ? | -2% | 218% | 472%
COc1ccc(C(=O)NCCN=C2NS(=O)(=O)c3ccccc32)cc1 | 1% | 20% | . | 15% | 4% | -7%
CN1CCN(C(=S)NCCc2ccccc2)CC1 | 45µM* | 56µM* | -3% | -22% | 4.5µM* | 6.3µM*
Fc1ccc(/C=N/n2c(C3CCCCC3)n[nH]c2=S)cc1 | -38% | ? | . | ? | 56µM* | 7.1µM*
O=[N+]([O-])c1ccc(NC(=S)N/C(=N/CS(=O)(=O)c2ccccc2)c2ccccc2)cc1 | ? | 25% | 3% | -7% | -25% | 11µM*
C=CCn1c(-c2cc(Cl)ccc2OC)n[nH]c1=S | 1% | 8% | 4% | 0% | 7.9µM* | 1.6µM*
CCc1cc(-c2n[nH]c(C)c2-c2nc3ccccc3n2C)c(O)c(CN2CCN(C)CC2)c1O | ? | -22% | 12% | -5% | ? | 45µM*
SMILES | BAZ2B inh | HP1b chromo inh | TDP1 block | Sfp PPTase inh | JMJD2A Tudor inh | G9a block
CCn1cc(Br)c(C(=O)Nc2sc3c(c2C(N)=O)CCCC3)n1 | -17% | 22% | 6% | 10% | -1% | 40%
Cc1csc2nc(CNS(=O)(=O)c3ccc4c(c3)OCCO4)cn12 | 3% | 40% | -1% | 14% | -1% | ?
CC1CCc2cc(F)ccc2N1C(=O)c1cc2nc(-c3ccco3)cc(C(F)(F)F)n2n1 (centres undefined) | 3% | 26% | 2% | -9% | 2% | 50µM*
Cc1cc(C)c(NC(=O)CSc2nnc(-c3ccco3)n2N)c(C)c1 | 0% | 8% | 5% | -1% | 5% | 3%[12.7 µM]
CCN1CCN(Cc2ccc(NC(=O)c3cc(NC(=O)c4cncc(-c5cccs5)c4)cc(OC)c3)cc2C(F)(F)F)CC1 | 35µM* | ? | . | ? | 45µM* | 50µM*
C=CCNC(=O)Cc1c(OC)ccc2cc(Br)ccc12 | 6% | 8% | 3% | 2% | -5% | -5%[59 µM]
Cc1ccc(S(=O)(=O)N2CCN(Cc3ccccc3Cl)CC2)cc1 | 45µM* | ? | -9%[12.3 µM] | . | 5µM* | 1.3µM*
Cc1ccc(N)cc1[N+](=O)[O-] | . | . | 13% | . | . | .
Cc1ccc2c(CN3CCCCC3C)cc(=O)oc2c1 (centres undefined) | 9% | 32% | . | -4% | -4% | 8%
CC(C)(C)c1cc(CN2CCN(CCO)CC2)cc(C(C)(C)C)c1O | ? | 25% | 0% | ? | -19% | ?
CCOC(=O)c1c(NC(=O)c2cc3nc(-c4ccc(OC)cc4)cc(C(F)(F)F)n3n2)sc2c1CCC(C)C2 (centres undefined) | 2% | 11% | 0% | . | -15% | 4%[59 µM]
Oc1cccc(C=NCc2ccccc2)c1O | ? | -14% | ? | ? | -25% | ?
O=C(NC1CC(=O)N(c2ccccc2)C1)c1cccs1 (centres undefined) | -1% | 30% | -3% | . | 6% | 12%[59 µM]

From PubChem BioAssay
